Test results from the supplement of paper PMC10849652.
The full data set covers some 7,900 targets. This sample favours those with a hit. About 0.6% of all pairs of compound and target were hits.

What was measured:
Assay in all cases: log2 fold change, soluble protein after heating vs DMSO (PISA); higher = thermal stabilisation; K562 cells, 10 uM, 30 min; active = over 0.2 and 3.5 SD of the protein, either way, in both replicates (recomputed)
YWHAB = YWHAB (UniProt P31946)
How it was run: (§1)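 Quantification of soluble protein used TMTpro 16plex LC-MS/MS, with channel sums equalised. Samples were the supernatant after 21,000xg for 90 min of pooled aliquots from K562 cells (2×10^6 cells/mL) treated with 10 μM compound for 30 min, heated for 3 min over 48°C-58°C, and extracted in PBS with 0.5% NP-40 at 4°C. Values, from duplicates, describe thermal stability against control samples on a log2 fold-change scale.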

YWHAQ = YWHAQ (UniProt P27348)
Sequence of YWHAQ (P27348 whole entry, looked up): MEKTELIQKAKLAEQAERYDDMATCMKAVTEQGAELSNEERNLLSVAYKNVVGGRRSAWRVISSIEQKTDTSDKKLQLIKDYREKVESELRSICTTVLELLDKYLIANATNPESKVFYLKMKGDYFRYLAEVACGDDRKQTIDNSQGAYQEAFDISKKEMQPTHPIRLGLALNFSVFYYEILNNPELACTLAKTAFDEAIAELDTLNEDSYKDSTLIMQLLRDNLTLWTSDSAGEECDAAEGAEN
How it was run: as §1

YWHAZ = YWHAZ (UniProt P63104)
How it was run: as §1

YY1 = YY1 (UniProt P25490)
Sequence of YY1 (P25490 whole entry, looked up): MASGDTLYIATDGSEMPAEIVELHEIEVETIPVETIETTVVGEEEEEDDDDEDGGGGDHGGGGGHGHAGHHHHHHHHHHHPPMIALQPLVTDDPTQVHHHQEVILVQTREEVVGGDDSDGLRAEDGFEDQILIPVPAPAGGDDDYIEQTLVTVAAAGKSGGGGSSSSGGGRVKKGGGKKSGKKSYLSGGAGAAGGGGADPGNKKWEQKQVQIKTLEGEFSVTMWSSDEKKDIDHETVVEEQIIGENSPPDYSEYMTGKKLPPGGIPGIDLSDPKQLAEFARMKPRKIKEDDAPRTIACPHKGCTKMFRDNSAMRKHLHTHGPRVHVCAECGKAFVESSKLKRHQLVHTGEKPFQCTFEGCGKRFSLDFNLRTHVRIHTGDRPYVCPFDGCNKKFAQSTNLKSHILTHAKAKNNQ
How it was run: as §1

ZADH2 = ZADH2 (UniProt Q8N4Q0)
How it was run: as §1

ZBTB21 = ZBTB21 (UniProt Q9ULJ3)
How it was run: as §1

ZBTB43 = ZBTB43 (UniProt O43298)
How it was run: as §1

ZC3H18 = ZC3H18 (UniProt Q86VM9)
Sequence of ZC3H18 (Q86VM9 whole entry, looked up): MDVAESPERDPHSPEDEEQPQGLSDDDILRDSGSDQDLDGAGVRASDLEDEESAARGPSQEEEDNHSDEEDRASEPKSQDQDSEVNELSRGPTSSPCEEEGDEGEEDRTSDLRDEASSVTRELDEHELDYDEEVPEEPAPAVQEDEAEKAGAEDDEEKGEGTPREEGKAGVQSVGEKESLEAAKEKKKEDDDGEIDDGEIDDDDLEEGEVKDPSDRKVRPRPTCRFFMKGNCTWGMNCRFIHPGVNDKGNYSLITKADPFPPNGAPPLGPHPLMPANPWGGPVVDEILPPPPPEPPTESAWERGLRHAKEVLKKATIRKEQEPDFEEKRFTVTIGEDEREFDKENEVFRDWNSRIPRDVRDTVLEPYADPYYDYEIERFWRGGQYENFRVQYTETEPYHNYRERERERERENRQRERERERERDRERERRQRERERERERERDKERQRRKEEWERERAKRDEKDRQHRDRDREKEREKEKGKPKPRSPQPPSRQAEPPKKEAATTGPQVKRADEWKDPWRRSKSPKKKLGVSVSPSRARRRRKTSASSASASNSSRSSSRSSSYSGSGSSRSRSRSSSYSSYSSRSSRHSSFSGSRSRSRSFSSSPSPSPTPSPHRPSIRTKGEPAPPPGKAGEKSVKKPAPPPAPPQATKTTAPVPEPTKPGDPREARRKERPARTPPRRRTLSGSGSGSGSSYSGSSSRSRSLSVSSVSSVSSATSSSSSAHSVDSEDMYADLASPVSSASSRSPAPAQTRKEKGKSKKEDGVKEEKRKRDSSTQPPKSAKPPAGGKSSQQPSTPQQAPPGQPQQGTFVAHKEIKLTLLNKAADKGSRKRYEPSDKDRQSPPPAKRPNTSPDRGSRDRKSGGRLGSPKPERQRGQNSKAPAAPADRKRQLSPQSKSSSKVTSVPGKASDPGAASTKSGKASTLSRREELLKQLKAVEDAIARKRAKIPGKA
How it was run: as §1

ZC3H8 = ZC3H8 (UniProt Q8N5P1)
Sequence of ZC3H8 (Q8N5P1 whole entry, looked up): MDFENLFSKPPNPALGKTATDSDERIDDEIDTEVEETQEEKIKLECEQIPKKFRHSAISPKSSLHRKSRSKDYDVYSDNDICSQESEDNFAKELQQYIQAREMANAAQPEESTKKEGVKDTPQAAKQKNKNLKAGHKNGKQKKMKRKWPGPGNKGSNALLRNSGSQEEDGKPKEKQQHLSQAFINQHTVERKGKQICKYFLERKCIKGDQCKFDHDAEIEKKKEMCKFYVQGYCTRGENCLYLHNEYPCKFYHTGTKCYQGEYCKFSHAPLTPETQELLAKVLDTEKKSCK
How it was run: as §1

ZC3HC1 = ZC3HC1 (UniProt Q86WB0)
How it was run: as §1

ZCCHC9 = ZCCHC9 (UniProt Q8N567)
Sequence of ZCCHC9 (Q8N567 whole entry, looked up): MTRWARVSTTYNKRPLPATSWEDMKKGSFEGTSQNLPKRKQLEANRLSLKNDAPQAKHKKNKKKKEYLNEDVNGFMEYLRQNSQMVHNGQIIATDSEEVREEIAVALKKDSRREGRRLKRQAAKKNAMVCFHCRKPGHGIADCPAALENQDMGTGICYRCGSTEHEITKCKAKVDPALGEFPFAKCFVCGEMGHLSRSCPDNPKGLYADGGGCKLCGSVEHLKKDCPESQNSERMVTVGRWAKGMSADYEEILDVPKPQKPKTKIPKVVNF
How it was run: as §1

ZDHHC17 = ZDHHC17 (UniProt Q8IUH5)
How it was run: as §1

ZDHHC20 = ZDHHC20 (UniProt Q5W0Z9)
Sequence of ZDHHC20 (Q5W0Z9 whole entry, looked up): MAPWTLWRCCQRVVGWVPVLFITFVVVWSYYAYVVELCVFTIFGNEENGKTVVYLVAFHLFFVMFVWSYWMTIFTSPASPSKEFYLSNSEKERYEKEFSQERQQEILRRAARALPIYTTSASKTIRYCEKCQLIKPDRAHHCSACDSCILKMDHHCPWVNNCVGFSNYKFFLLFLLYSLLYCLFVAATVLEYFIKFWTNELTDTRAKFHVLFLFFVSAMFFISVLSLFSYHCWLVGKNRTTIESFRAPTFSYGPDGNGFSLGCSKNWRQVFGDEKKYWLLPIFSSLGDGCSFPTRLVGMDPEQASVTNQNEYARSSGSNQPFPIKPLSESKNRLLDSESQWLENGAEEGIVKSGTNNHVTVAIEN
How it was run: as §1

ZDHHC5 = ZDHHC5 (UniProt Q9C0B5)
Sequence of ZDHHC5 (Q9C0B5 whole entry, looked up): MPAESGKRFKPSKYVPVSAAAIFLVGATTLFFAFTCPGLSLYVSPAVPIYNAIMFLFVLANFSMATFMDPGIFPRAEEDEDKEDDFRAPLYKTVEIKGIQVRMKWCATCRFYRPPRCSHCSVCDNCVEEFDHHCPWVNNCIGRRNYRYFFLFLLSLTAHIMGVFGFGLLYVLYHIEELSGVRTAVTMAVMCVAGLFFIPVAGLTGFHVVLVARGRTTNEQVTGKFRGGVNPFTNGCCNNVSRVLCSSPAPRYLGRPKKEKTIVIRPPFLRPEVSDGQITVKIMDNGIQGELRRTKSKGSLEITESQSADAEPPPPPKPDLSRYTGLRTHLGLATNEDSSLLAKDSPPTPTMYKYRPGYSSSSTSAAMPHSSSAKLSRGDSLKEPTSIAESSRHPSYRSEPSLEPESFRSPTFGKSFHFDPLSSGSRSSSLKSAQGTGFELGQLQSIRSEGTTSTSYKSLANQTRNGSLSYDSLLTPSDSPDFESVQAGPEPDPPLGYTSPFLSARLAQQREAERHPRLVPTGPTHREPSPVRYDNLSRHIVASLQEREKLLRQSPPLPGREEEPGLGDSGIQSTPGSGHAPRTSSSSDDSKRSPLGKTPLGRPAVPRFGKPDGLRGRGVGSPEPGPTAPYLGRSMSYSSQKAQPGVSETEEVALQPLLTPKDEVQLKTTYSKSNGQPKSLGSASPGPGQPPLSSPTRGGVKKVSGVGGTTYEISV
How it was run: as §1

ZDHHC6 = ZDHHC6 (UniProt Q9H6R6)
How it was run: as §1

ZDHHC7 isoform 2 = ZDHHC7 isoform 2 (UniProt Q9NXF8)
Sequence of ZDHHC7 isoform 2 (Q9NXF8 whole entry, looked up, canonical isoform): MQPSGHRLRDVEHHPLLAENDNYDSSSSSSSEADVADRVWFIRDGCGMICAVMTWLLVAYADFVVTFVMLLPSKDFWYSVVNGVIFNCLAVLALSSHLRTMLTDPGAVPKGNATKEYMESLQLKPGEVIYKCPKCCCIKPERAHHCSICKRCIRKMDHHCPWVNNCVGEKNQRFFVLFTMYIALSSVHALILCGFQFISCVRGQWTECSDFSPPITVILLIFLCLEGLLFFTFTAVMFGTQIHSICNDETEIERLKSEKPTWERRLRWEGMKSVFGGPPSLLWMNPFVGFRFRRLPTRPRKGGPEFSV
How it was run: as §1

ZBTB17 isoform 2 = ZBTB17 isoform 2 (UniProt Q13105)
Sequence of ZBTB17 isoform 2 (Q13105 whole entry, looked up, canonical isoform): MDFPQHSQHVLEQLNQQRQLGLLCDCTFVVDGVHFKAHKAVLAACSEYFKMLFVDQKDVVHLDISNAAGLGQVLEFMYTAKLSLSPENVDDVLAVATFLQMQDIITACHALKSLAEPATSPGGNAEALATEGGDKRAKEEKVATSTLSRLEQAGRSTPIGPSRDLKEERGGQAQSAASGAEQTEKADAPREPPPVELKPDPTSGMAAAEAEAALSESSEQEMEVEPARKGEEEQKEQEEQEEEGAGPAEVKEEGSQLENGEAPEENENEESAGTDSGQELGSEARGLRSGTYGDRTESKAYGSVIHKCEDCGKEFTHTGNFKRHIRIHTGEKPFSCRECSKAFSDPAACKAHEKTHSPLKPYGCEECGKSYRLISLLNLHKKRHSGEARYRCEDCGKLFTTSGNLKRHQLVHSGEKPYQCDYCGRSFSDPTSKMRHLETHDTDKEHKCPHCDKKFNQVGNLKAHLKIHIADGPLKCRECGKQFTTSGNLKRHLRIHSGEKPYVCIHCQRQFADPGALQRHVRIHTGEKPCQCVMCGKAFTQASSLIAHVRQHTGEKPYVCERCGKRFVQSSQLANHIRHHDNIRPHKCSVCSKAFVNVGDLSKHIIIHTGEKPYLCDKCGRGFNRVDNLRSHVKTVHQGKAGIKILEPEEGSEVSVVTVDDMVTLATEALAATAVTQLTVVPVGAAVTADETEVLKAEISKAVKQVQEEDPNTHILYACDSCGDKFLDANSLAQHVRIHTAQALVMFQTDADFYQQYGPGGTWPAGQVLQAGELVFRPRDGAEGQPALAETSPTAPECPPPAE
How it was run: as §1

ZCCHC17 = ZCCHC17 (UniProt Q9NP64)
Sequence of ZCCHC17 (Q9NP64 whole entry, looked up): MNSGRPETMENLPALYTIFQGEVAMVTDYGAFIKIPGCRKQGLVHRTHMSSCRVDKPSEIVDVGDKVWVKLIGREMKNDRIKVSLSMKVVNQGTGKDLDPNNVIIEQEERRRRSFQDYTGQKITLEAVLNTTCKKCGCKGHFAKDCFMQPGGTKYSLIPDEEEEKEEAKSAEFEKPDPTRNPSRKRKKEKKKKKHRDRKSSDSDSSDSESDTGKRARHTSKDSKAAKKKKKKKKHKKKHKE
How it was run: as §1

ZDHHC8 isoform 3 = ZDHHC8 isoform 3 (UniProt Q9ULC8)
How it was run: as §1

Measured: log2 fold change

Sequence of YWHAB (P31946 whole entry, looked up): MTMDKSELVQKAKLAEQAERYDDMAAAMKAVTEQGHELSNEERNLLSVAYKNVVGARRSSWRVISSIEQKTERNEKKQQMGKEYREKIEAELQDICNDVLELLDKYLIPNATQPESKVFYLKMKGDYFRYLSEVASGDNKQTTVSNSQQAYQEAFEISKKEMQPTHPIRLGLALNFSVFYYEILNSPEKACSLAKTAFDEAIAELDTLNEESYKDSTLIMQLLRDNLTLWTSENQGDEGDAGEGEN

Cc1cc(Nc2cc(CN3CCOCC3)c3nc(C)c(Cc4ccc(Cl)cc4F)n3n2)n[nH]1 [gandotinib]
inactive: YWHAQ -0.071 | YWHAZ 0.084 | YY1 -0.012 | ZADH2 0.128 | ZBTB21 0.074 | ZBTB43 0.043 | ZC3H18 0.017 | ZC3H8 0.15 | ZC3HC1 -0.157 | ZCCHC9 0.265 | ZDHHC17 0.052 | ZDHHC20 0.018 | ZDHHC5 -0.041 | ZDHHC6 -0.018 | ZDHHC7 isoform 2 0.034
active: YWHAB -0.25

CON(C)C(=O)N1N=C(c2cc(F)ccc2F)S[C@@]1(CCCN)c1ccccc1 [filanesib]
active: ZCCHC17 0.565 | ZCCHC9 0.527
inactive: YWHAB -0.044 | YWHAQ -0.086 | YWHAZ -0.027 | YY1 -0.006 | ZADH2 0.065 | ZBTB17 isoform 2 -0.026 | ZBTB21 0.075 | ZBTB43 -0.024 | ZC3H18 0.217 | ZC3H8 0.191 | ZC3HC1 -0.042 | ZDHHC17 -0.219 | ZDHHC20 0.008 | ZDHHC5 0.048

CS(=O)(=O)N1CCN(Cc2cc3nc(-c4cccc5[nH]ncc45)nc(N4CCOCC4)c3s2)CC1 [pictilisib]
inactive: YWHAB 0.002 | YWHAQ -0.142 | YWHAZ -0.037 | YY1 -0.021 | ZADH2 0.14 | ZBTB21 -0.035 | ZBTB43 0.027 | ZC3H18 -0.019 | ZC3H8 -0.007 | ZC3HC1 -0.003 | ZCCHC9 -0.004 | ZDHHC17 0.021 | ZDHHC20 0.066 | ZDHHC5 0.047 | ZDHHC6 -0.044 | ZDHHC7 isoform 2 0.089

Cc1ccc(NC(=O)c2cccc(C(C)(C)C#N)c2)cc1Nc1ccc2ncn(C)c(=O)c2c1
active: ZADH2 0.453
inactive: YWHAB 0.016 | YWHAQ 0.184 | YWHAZ 0.025 | YY1 0.035 | ZBTB17 isoform 2 0.018 | ZBTB21 -0.03 | ZBTB43 0.004 | ZC3H18 0 | ZC3H8 -0.021 | ZC3HC1 0.011 | ZCCHC17 -0.065 | ZCCHC9 -0.227 | ZDHHC17 0.076 | ZDHHC20 -0.067 | ZDHHC5 0.048

Cc1nc(Nc2n[nH]c3c2CN(C(=O)N[C@H](CN(C)C)c2ccccc2)C3(C)C)c2sccc2n1
inactive: YWHAB -0.002 | YWHAQ -0.033 | YWHAZ -0.015 | ZADH2 -0.127 | ZBTB21 -0.093 | ZBTB43 0.043 | ZC3H18 -0.145 | ZC3H8 0.081 | ZC3HC1 -0.103 | ZCCHC9 0.159 | ZDHHC17 -0.012 | ZDHHC20 -0.02 | ZDHHC5 -0.037 | ZDHHC7 isoform 2 0.046 | ZDHHC8 isoform 3 0.013
active: YY1 -0.304

Nc1ccccc1NC(=O)c1ccc(CNC(=O)OCc2cccnc2)cc1 [entinostat]
inactive: YWHAB -0.042 | YWHAQ 0.116 | YWHAZ 0.032 | YY1 0.053 | ZADH2 -0.04 | ZBTB17 isoform 2 -0.14 | ZBTB21 -0.074 | ZBTB43 -0.091 | ZC3H18 0.021 | ZC3H8 -0.141 | ZC3HC1 0.1 | ZCCHC17 0.081 | ZCCHC9 -0.112 | ZDHHC17 -0.047 | ZDHHC20 0.045 | ZDHHC5 -0.034

NCC(=O)Nc1ccc(-n2nc(C(F)(F)F)cc2-c2ccc3c(ccc4ccccc43)c2)cc1
inactive: YWHAB -0.007 | YWHAQ 0.457 | YWHAZ 0.084 | YY1 -0.009 | ZADH2 0.017 | ZBTB21 -0.042 | ZBTB43 0 | ZC3H18 -0.012 | ZC3H8 0.036 | ZC3HC1 -0.076 | ZCCHC17 -0.137 | ZCCHC9 -0.013 | ZDHHC17 0.012 | ZDHHC20 0.093 | ZDHHC5 -0.005 | ZDHHC7 isoform 2 -0.056

Cc1cccc(CC(=O)N2CCc3c2ccc(-c2cn(C)c4ncnc(N)c24)c3F)n1
inactive: YWHAB -0.058 | YWHAZ 0.029 | YY1 0.003 | ZADH2 -0.041 | ZBTB21 0.016 | ZBTB43 -0.025 | ZC3H18 -0.063 | ZC3H8 0.026 | ZC3HC1 0.029 | ZCCHC9 -0.048 | ZDHHC17 -0.082 | ZDHHC20 0.021 | ZDHHC5 -0.067 | ZDHHC6 0.097 | ZDHHC7 isoform 2 -0.06
active: YWHAQ 0.694

O=C(CCCCCCC(=O)Nc1ccccc1)NO [vorinostat]
inactive: YWHAB -0.02 | YWHAQ 0.39 | YWHAZ -0.013 | YY1 0.134 | ZADH2 0.002 | ZBTB21 0.079 | ZBTB43 -0.005 | ZC3H18 0.091 | ZC3H8 -0.039 | ZC3HC1 0.04 | ZCCHC9 -0.065 | ZDHHC17 -0.079 | ZDHHC20 -0.021 | ZDHHC5 -0.02 | ZDHHC6 -0.108 | ZDHHC7 isoform 2 0.006

COC(=O)[C@H](CCSC)NC(=O)c1ccc(NC[C@@H](N)CS)cc1-c1ccccc1
inactive: YWHAB 0.016 | YWHAQ 0.019 | YWHAZ -0.002 | YY1 0.014 | ZADH2 0.052 | ZBTB21 -0.022 | ZBTB43 0.018 | ZC3H18 0.045 | ZC3H8 -0.009 | ZC3HC1 -0.093 | ZCCHC17 0.033 | ZCCHC9 0.081 | ZDHHC17 0.01 | ZDHHC20 0.028 | ZDHHC5 0.054 | ZDHHC7 isoform 2 0.019

CC[C@H](C)n1cc(C)c2c(C(=O)NCc3c(C)cc(C)[nH]c3=O)cc(-c3ccc(N4CCNCC4)nc3)cc21
inactive: YWHAB 0.009 | YWHAQ 0.072 | YWHAZ 0.008 | YY1 0.061 | ZBTB21 0.059 | ZBTB43 -0.187 | ZC3H18 0.032 | ZC3H8 -0.012 | ZC3HC1 0.164 | ZCCHC9 0.013 | ZDHHC17 -0.022 | ZDHHC20 -0.046 | ZDHHC5 -0.052 | ZDHHC7 isoform 2 -0.099 | ZDHHC8 isoform 3 -0.064
active: ZADH2 0.526

C#Cc1cccc(Nc2ncnc3cc(OCCOC)c(OCCOC)cc23)c1 [erlotinib]
inactive: YWHAB 0.011 | YWHAQ -0.07 | YWHAZ 0.011 | YY1 -0.019 | ZADH2 0.005 | ZBTB17 isoform 2 -0.048 | ZBTB21 0.235 | ZBTB43 0.081 | ZC3H18 -0.066 | ZC3H8 -0.091 | ZC3HC1 0.075 | ZCCHC9 -0.099 | ZDHHC17 0.091 | ZDHHC20 0.163 | ZDHHC5 0.028 | ZDHHC7 isoform 2 0.09
